# Source: PubChem BioAssay (NCATS)
# Results filed as inconclusive are left out. The source made the active and inactive calls. Unless noted, calls follow the shape of the dose curve; as a rule, active = well fitted activation curve with a large enough effect in the main read-out, with a control signal flat (not every such curve was filed as active); inconclusive = small, poorly fitted or top-dose-only effect, or effect the other way, or a change in a side signal; inactive = flat fitted curve, though single readings scatter.
# Legend:
# [1] = target: Mitogen-activated protein kinase 10 (Mus musculus) (UniProt Q61831); assay: JNK3 AlphaScreen Assay (AID 530; active = well fitted curve in either direction with a large enough effect, not every such curve was filed as active;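 also: kinase came from lysate of stimulated human HepG2 cells; signal reports phosphorylation of biotinylated GST-cJun 1-79 at Ser73 with 10 µM ATP; series mostly up to about 57 µM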)
# Procedure, shortened: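 HepG2 lysate (IL-1b/TNFa pre-activated) + biotin-GST-cJun 1-79 + anti-pSer73 cJun; cpd titration, 15 min RT; ATP 10 uM start; Tris pH 7.6, MgCl2, DTT, vanadate; beads in EDTA buffer; AlphaScreen.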
# [2] = target: 3',5'-cyclic-AMP phosphodiesterase 4B (Homo sapiens) (UniProt Q07343); assay: qHTS Assay for Inhibitors of PDE-IV (AID 607)
# Procedure, shortened: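 The readout is membrane depolarisation from a cAMP-sensing CNG channel, detected with a potential dye at ex 535/em 590. Cells were HEK293-derived (endogenous PDE-IV) at 1000 cells/well, titrated up to 22.9 uM final.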
# Sequence of 3',5'-cyclic-AMP phosphodiesterase 4B (Homo sapiens) (Q07343 whole entry, looked up): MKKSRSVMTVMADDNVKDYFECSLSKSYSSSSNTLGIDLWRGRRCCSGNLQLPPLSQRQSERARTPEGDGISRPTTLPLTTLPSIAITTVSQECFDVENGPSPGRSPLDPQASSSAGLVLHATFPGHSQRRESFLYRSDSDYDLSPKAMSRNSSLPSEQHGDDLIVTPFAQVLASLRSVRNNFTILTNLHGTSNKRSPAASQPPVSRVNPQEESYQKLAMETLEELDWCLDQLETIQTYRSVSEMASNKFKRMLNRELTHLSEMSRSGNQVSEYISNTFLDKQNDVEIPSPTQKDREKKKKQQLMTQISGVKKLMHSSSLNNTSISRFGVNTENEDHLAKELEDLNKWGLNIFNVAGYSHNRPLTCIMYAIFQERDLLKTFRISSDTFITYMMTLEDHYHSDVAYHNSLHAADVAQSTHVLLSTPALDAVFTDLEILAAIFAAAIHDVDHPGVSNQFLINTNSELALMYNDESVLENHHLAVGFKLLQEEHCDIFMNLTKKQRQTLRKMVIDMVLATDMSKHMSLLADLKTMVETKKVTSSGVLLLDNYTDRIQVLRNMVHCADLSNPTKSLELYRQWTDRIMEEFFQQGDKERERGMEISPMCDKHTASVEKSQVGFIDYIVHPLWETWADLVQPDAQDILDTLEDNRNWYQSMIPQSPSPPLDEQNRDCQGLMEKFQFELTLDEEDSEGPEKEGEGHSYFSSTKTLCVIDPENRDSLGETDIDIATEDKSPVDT
SMILES,outcome [1],outcome [2]
COC(=O)[C@@]1(Cc2ccccc2)[C@H]2c3cc(C(=O)N(C)C)n(CCSCCO)c3C[C@H]2CN1C(=O)c1ccccc1,inactive,inactive
COC(=O)[C@@]1(Cc2ccccc2)[C@H]2c3cc(C(=O)N(C)C)n(Cc4ccccn4)c3C[C@H]2CN1C(=O)c1ccccc1,inactive,inactive
C[C@@H](C(=O)NCc1ccc(C(F)(F)F)nc1)[C@H]1C[C@]1(C)[C@H](NC(=O)OCc1ccccc1)c1ccccc1,inactive,inactive
COC(=O)[C@@]1(Cc2ccc(F)cc2)[C@H]2c3cc(C(=O)N(C)C)n(Cc4ccc(S(C)(=O)=O)cc4)c3C[C@H]2CN1C(=O)c1ccccc1,inactive,inactive
Cc1cc(CNC(=O)[C@H](C)[C@@H]2C[C@@]2(C)[C@@H](NC(=O)OCc2ccccc2)c2ccccc2)nn1C,inactive,inactive
COC(=O)[C@@]1(Cc2ccc(OC)cc2)[C@H]2c3cc(C(=O)N(C)C)n(CCF)c3C[C@H]2CN1C(=O)c1ccccc1,inactive,inactive
Cc1cc(CNC(=O)[C@H](C)[C@H]2C[C@]2(C)[C@H](NC(=O)OCc2ccccc2)c2ccccc2)nn1C,inactive,inactive
COC(=O)[C@@]1(Cc2ccc(OC)cc2)[C@H]2c3cc(C(=O)N(C)C)n(CCc4ccccn4)c3C[C@H]2CN1C(=O)c1ccccc1,inactive,inactive
COC(=O)[C@@]1(Cc2ccc(OC)cc2)[C@H]2c3cc(C(=O)N4CCCC4)n(C[C@H](O)CO)c3C[C@H]2CN1C(=O)c1ccccc1,inactive,inactive
Cc1ccc(CNC(=O)[C@H]2C[C@@H]2[C@H](NP(=O)(c2ccccc2)c2ccccc2)c2ccccc2)o1,inactive,inactive
COC(=O)[C@@]1(Cc2ccc(F)cc2)[C@H]2c3cc(C(=O)N4CCCC4)n(C[C@H](O)CO)c3C[C@H]2CN1C(=O)c1ccccc1,inactive,inactive
COC(=O)[C@@]1(Cc2ccc(F)cc2)[C@H]2c3cc(C(=O)N(C)C)n(CCSCCO)c3C[C@H]2CN1C(=O)c1ccccc1,inactive,inactive
COC(=O)[C@@]1(Cc2ccccc2)[C@@H]2[C@@H](CC(=O)[C@H]2CC(=O)C(=O)N(C)C)CN1C(=O)c1ccccc1,inactive,inactive
COC(=O)[C@@]1(Cc2ccc(OC)cc2)[C@H]2c3cc(C(=O)N(C)C)n(CCc4ccc(OC)c(Br)c4)c3C[C@H]2CN1C(=O)c1ccccc1,inactive,inactive
CC(C)=C1C(=O)C(c2ccccc2)=C2CN3C(=O)N(CCc4ccccc4)C(=O)[C@]3(Cc3ccc(C(F)(F)F)cc3)[C@H]21,inactive,inactive
Cc1ccc(CNC(=O)[C@@H]2C[C@H]2[C@@H](NP(=O)(c2ccccc2)c2ccccc2)c2ccccc2)o1,inactive,inactive
COc1ccc(NC(=O)CCCCC#Cc2ccccc2)cc1,inactive,inactive
COC(=O)[C@@]1(Cc2ccc(OC)cc2)[C@H]2c3cc(C(=O)N4CCCC4)n(CCO)c3C[C@H]2CN1C(=O)c1ccccc1,inactive,inactive
COC(=O)[C@@]1(Cc2ccc(OC)cc2)[C@H]2c3cc(C(=O)N4CCCC4)n(CCN4CCOCC4)c3C[C@H]2CN1C(=O)c1ccccc1,inactive,inactive
COC(=O)[C@@]1(Cc2ccc(OC)cc2)[C@H]2c3cc(C(=O)N(C)C)n(CCSCCO)c3C[C@H]2CN1C(=O)c1ccccc1,inactive,inactive
COC(=O)[C@@]1(Cc2ccc(F)cc2)[C@H]2c3cc(C(=O)N(C)C)n(CCc4ccccn4)c3C[C@H]2CN1C(=O)c1ccccc1,inactive,inactive
COc1ccc(CNC(=O)[C@H]2C[C@@H]2[C@H](NP(=O)(c2ccccc2)c2ccccc2)c2ccccc2)cc1OC,inactive,inactive
COC(=O)[C@@]1(Cc2ccc(F)cc2)[C@H]2c3cc(C(=O)N(C)C)n(Cc4nc5ccccc5[nH]4)c3C[C@H]2CN1C(=O)c1ccccc1,inactive,inactive
COC(=O)[C@@]1(Cc2ccc(OC)cc2)[C@H]2c3cc(C(=O)N(C)C)n(C[C@H](O)CO)c3C[C@H]2CN1C(=O)c1ccccc1,inactive,inactive
COC(=O)[C@@]1(Cc2ccccc2)[C@H]2c3cc(C(=O)N(C)C)n(CCO)c3C[C@H]2CN1C(=O)c1ccccc1,inactive,inactive
CC(C)c1ccc2c([Si](C)(C)C)c3c(nc2c1)-c1cccc(=O)n1C3,inactive,inactive
COC(=O)[C@@]1(Cc2ccc(F)cc2)[C@H]2c3cc(C(=O)N4CCCC4)n(Cc4cc(F)cc5c4OCOC5)c3C[C@H]2CN1C(=O)c1ccccc1,inactive,inactive
O=C(NCc1cccc2ccccc12)[C@H]1C[C@@H]1[C@H](NP(=O)(c1ccccc1)c1ccccc1)c1ccccc1,inactive,inactive
COC(=O)[C@@]1(Cc2ccccc2)[C@H]2c3cc(C(=O)N(C)C)n(Cc4ccc(OC)c(OC)c4)c3C[C@H]2CN1C(=O)c1ccccc1,inactive,inactive
